The nature of test [1]: CCTE_Mundy_HCI_Cortical_NOG_NeuriteCount: CCTE's Neurite Outgrowth Assay in rat cortical cells for Neurite Count, Mundy Lab (AID 2284212).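 Also: cells fixed about two days after chemical exposure began.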 The procedure, abridged:
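Rat cortical primary cells; compound added 2 h post-plating, 1/10 dilution of working solution. Anti-betaIII-tubulin/AF488 ICC; ArrayScan neurite count vs DMSO.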

A short description of test [2]: CCTE_Mundy_HCI_Cortical_NOG_NeuriteLength: CCTE's Neurite Outgrowth Assay in rat cortical cells for Neurite Length, Mundy Lab (AID 2284213). The procedure, abridged: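 First, rat primary cortical cells were plated and, 2 h later, given test chemical as a 1/10 dilution. Finally, βIII-tubulin immunostaining enabled automated imaging of neurite length.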
Test [3] in a line: CCTE_Mundy_HCI_hN2_NOG_NeuriteCount: CCTE's Neurite Outgrowth Assay in human hN2 cells for Neurite Count, Mundy Lab (AID 2284219; active = hit-call score of the fitted dose curve at least 0.9, where 1 is the maximum). In a few lines: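 In this morphology assay, hNP1-derived neurons received test chemical 2 h post-plating and were fixed two days later in warm paraformaldehyde/sucrose containing Hoechst 33342. Neurites, labelled by rabbit anti-βIII-tubulin (1:800) and Alexa Fluor-488 (1:500), were counted automatically.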

Test [4] in a line: CCTE_Mundy_HCI_hN2_NOG_NeuriteLength: CCTE's Neurite Outgrowth Assay in human hN2 cells for Neurite Length, Mundy Lab (AID 2284220; active = hit-call score of the fitted dose curve at least 0.9, where 1 is the maximum). In a few lines:
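Using βIII-tubulin immunofluorescence and Hoechst nuclear counterstain, this component quantifies neurite length in hNP1-derived neurons.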

The nature of test [5]: CCTE_Mundy_HCI_hN2_NOG_NeuronCount: CCTE's Neurite Outgrowth Assay in human hN2 cells for Neuron Count, Mundy Lab (AID 2284221; active = hit-call score of the fitted dose curve at least 0.9, where 1 is the maximum). In a few lines:
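Read-out is the number of betaIII-tubulin-positive neurons imaged by automated high-content analysis, with DMSO as negative control.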

The nature of test [6]: CCTE_Mundy_HCI_Cortical_NOG_NeuronCount: CCTE's Neurite Outgrowth Assay in rat cortical cells for Neuron Count, Mundy Lab (AID 2284236; active = hit-call score of the fitted dose curve at least 0.9, where 1 is the maximum;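 also: neurons counted by imaging betaIII-tubulin and Hoechst stained cortical cells; cells exposed to compound for about 48 hours before fixation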). The procedure, abridged: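 Read-out: neuron number by high-content imaging of betaIII-tubulin (Alexa Fluor-488) and Hoechst-labelled rat primary cortical cells.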
A short description of test [7]: CCTE_Mundy_HCI_Cortical_NOG_BPCount: CCTE's Neurite Outgrowth Assay in rat cortical cells for Branch Point Count, Mundy Lab (AID 2284237). The procedure, abridged:
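Measured 50.33 h after dosing, this morphology endpoint uses rat primary cortical cultures labelled for betaIII-tubulin. Branch points are quantified by high-content imaging, with DMSO as negative control and baseline.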

Test [8] can be described thus: UKN5_HCS_SBAD2_cell_viability: Viability Assessment in the University of Konstanz (UKN) Leist Lab Neurite Outgrowth Assay in human iPSC-derived immature Dorsal Root Ganglia Neurons (UKN5) (AID 2284056). In a few lines:
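iPSC-derived immature peripheral neurons (SBAD2) seeded on Matrigel with CHIR99021, SU5402 and DAPT, dosed 1 h later for 24 h. Viability from Hoechst H-33342 and calcein-AM live staining, high-content imaging; bidirectional fit versus DMSO.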

Test [9] is described as follows: UKN5_HCS_SBAD2_neurite_outgrowth: University of Konstanz (UKN) Leist Lab Neurite Outgrowth Assay in human iPSC-derived immature Dorsal Root Ganglia Neurons (UKN5) (AID 2284070). The settings on record: actives raise or lower the signal. In a few lines:
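Thaw, seed on Matrigel (100.000 cells/cm2), dose 1 h later; at 23 h live-stain with H-33342 and calcein-AM for 60 min; image at 24 h. Neurite area fitted bidirectionally vs DMSO.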

The nature of test [10]: UKN2_HCS_IMR90_neural_migration: University of Konstanz (UKN) Leist Lab Neural Crest Cell Migration Assay in human induced IMR90 Pluripotent Stem Cells (UKN2) (AID 2284204). Conditions: actives raise or lower the signal. The procedure, abridged:
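Using a 96-well stopper format with PLO/laminin/fibronectin coating, neural crest cells from iPSC migrate in cytokine-supplemented N2-S medium; after 24 h, chemicals are applied for a further 24 h, then cells are imaged after dye staining.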

A short description of test [11]: UKN4_HCS_LUHMES_neurite_outgrowth: University of Konstanz (UKN) Leist Lab Neurite Outgrowth Assay in human LUHMES cells (UKN4) (AID 2284206). Conditions: actives raise or lower the signal. In a few lines: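 Human LUHMES cells were differentiated for two days, replated and treated with chemicals for 24 h. Neurite outgrowth was quantified as calcein-stained neurite area by HCS imaging, fitted bidirectionally relative to DMSO.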

Test [12] can be described thus: UKN4_HCS_LUHMES_cell_viability: Viability Assessment in the University of Konstanz (UKN) Leist Lab Neurite Outgrowth Assay in human LUHMES cells (UKN4) (AID 2284232). The procedure, abridged: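 Cells switched to differentiation medium at day 0, replated on day 2 in medium lacking cAMP and GDNF, and compound-treated once attached. Live staining began 23.5 h later, imaging followed at 24 h.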

A short description of test [13]: UKN2_HCS_IMR90_cell_viability: Viability Assessment in the University of Konstanz (UKN) Leist Lab Neural Crest Cell Migration Assay in human induced IMR90 Pluripotent Stem Cells (UKN2) (AID 2284233).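 Also: viability of neural crest cells differentiated from IMR90 iPSC measured by calcein-AM fluorescence imaging; cells exposed to compound for 24 h after a 24 h migration phase.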 The procedure, abridged:
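cMINC format, iPSC-derived neural crest (IMR90); 24 h migration (EGF/FGF, N2-S), then 24 h toxicant. Calcein-AM/H-33342 stain 30 min; fluorescence intensity by HCS; DMSO-normalised, bidirectional fitting.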

In test [14] the target is Estrogen receptor (Homo sapiens) (UniProt P03372). Nature of the test: CCTE_Deisenroth_AIME_96WELL_LUC_Active: CCTE's 96-well Estrogen Receptor Transactivation Assay with AIME metabolic competence (ERTA luciferase; metabolism positive), Deisenroth Lab (AID 2284023; active = hit-call score of the fitted dose curve at least 0.9, where 1 is the maximum). In a few lines:
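Metabolism-positive mode: induced rat hepatic S9 in alginate microspheres conditions test solutions (0.002 - 200 uM, 10 points) for 2 hours. VM7Luc4E2 ER luciferase reporter cells then exposed 24 h; positive-direction fit against 17beta-estradiol, n=4 typical.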

The target is the same in test [15]. Nature of the test: CCTE_Deisenroth_AIME_96WELL_LUC_Inactive: CCTE's 96-well Estrogen Receptor Transactivation Assay without AIME metabolic competence (ERTA luciferase; metabolism negative), Deisenroth Lab (AID 2284025; active = hit-call score of the fitted dose curve at least 0.9, where 1 is the maximum). In a few lines: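 Metabolism-negative arm: chemicals (0.002–200 uM, 10 points) incubated 2 h with alginate-water microspheres, then medium moved onto VM7Luc4E2 cells for 24 h luciferase read-out. Positive direction vs 17beta-estradiol; n≥4 experiments.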

Test [16] in a line: CCTE_Deisenroth_AIME_96WELL_CTox_Active: Cytotoxicity Assessment (CTOX) in CCTE's 96-well Estrogen Receptor Transactivation Assay with AIME metabolic competence (metabolism positive), Deisenroth Lab (AID 2284028; active = hit-call score of the fitted dose curve at least 0.9, where 1 is the maximum). The procedure, abridged: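 Cytotoxicity in VM7Luc4E2 breast cells after 24 h exposure to medium from a 2 h metabolic pre-incubation with induced rat hepatic S9 in alginate microspheres; fluorescent live-cell protease readout, 10-point series 0.002–200 uM, n=4.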

A short description of test [17]: CCTE_Deisenroth_AIME_96WELL_CTox_Inactive: Cytotoxicity Assessment (CTOX) in CCTE's 96-well Estrogen Receptor Transactivation Assay without AIME metabolic competence (metabolism negative), Deisenroth Lab (AID 2284029; active = hit-call score of the fitted dose curve at least 0.9, where 1 is the maximum). In a few lines: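 Metabolism-negative mode: alginate-water lids without rat S9, 2 h pre-incubation of 10-point series (0.002 - 200 uM). Conditioned medium on VM7Luc4E2 cells 24 h; loss of fluorescent live-cell protease signal marks cytotoxicity.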

This is an account of results in PubChem BioAssay (EPA / NIEHS).

Records with an inconclusive call do not appear. Active and inactive are the calls of the source. The calls were made as follows, unless noted: active = hit-call score of the fitted dose curve at least 0.9, where 1 is the maximum; inactive = score below 0.9.

Sequence of Estrogen receptor (Homo sapiens) (P03372 whole entry, looked up): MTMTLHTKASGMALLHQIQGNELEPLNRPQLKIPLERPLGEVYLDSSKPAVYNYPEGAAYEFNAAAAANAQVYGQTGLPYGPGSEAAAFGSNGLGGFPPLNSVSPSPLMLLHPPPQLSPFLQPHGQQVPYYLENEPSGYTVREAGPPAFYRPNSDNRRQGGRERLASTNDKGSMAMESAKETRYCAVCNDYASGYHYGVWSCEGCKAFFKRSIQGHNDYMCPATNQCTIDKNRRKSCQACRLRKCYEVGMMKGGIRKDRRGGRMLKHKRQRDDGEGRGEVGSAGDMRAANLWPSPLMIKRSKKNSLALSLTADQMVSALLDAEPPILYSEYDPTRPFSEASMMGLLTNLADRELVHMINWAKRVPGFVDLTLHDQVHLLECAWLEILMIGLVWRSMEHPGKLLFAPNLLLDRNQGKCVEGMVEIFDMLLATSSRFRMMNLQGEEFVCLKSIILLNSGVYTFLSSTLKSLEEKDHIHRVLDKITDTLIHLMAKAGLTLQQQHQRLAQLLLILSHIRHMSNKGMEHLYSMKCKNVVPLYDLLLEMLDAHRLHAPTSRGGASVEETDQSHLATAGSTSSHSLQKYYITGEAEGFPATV

For the compound `[Li+]`, the result in test [1], in test [2], in test [3], in [6] and in test [7] was inactive. In addition, the AC50 (usually the concentration at which the activity in the assay is half-maximal) was 300 nM (active) in test [4] and 304 nM (active) in test [5].

Take `Cc1ccccc1`: the result in test [8], in [9], in [10], in [11], in test [12] and in [13] was inactive.

As to `O=C(C=Cc1ccccc1)c1ccccc1`, the AC50 in [14] was 31.9 µM (active); in test [15], 28.2 µM (active); in [17], 114 µM (active). For the same compound, the result in test [16] was inactive.
